In PubChem BioAssay AID1347131 (National Center for Advancing Translational Sciences (NCATS), 2019):
Out of some 410,000 compounds screened, about 2,000 (0.49%) were called active. Another 8% or so got no clear call; they are omitted. The full list was thinned out, with actives kept by preference. Unmarked numbers belong to inactive results. The call rests on the fitted dose curve; tested in HEK293 reporter line.

Experiment: qHTS Assay for Foot and Mouth Disease Virus Antivirals: Primary Screen against the MLPCN compound library; further: nearly all actives have a fitted effect of over 55% in size
Settings: FMDV antiviral cell-based qHTS; series mostly up to 57.9 µM; activity, negative = inhibition: at the top concentration
Potency means the concentration at half of the fitted maximal effect.

Compound | activity, negative = inhibition [%] | Potency
N/C(=N\N=C\c1ccc2c(c1)OCO2)c1nonc1N | – | 17.8 µM (active)
CN(c1ccccc1)S(=O)(=O)c1ccc(C(=O)Nc2ccncc2)cc1 | -22.9 | –
Cc1nc(SCC(=O)Nc2nc3ccccc3s2)c(C#N)c(C)c1C | -97.5 | –
O=c1nc(N/N=C/C=C/c2ccccc2)cn[nH]1 | – | 14.1 µM (active)
Cc1ccccc1C(c1c(C)n(C)n(-c2ccccc2)c1=O)c1c(C)n(C)n(-c2ccccc2)c1=O | -19 | –
COc1ccc(/C=N/Nc2cc(C)nc3ccccc23)cc1 | -31 | –
FC(F)(F)c1ccccc1N1CC1c1ccncc1 (centres undefined) | -32 | –
COc1cc2[nH]c(=S)nc(NC3CCCCCC3)c2cc1OC | -38.7 | –
Cc1ccc(S(=O)(=O)N2CCN(C(=O)CCCN3C(=O)NC4(CCCC4)C3=O)CC2)cc1C | -33.6 | –
Cc1ccc(NC(=S)Nc2ccc3[nH]c(=O)[nH]c3c2)cc1 | -37.6 | –
CCn1c(SCCOc2ccc(Cl)cc2)nnc1-c1cccs1 | -32.5 | –
Cc1ccc(-c2nc(CCNC(=O)c3ccco3)cs2)cc1 | -36.4 | –
COc1ccc(/C=C2\CN(Cc3ccccc3)C/C(=C\c3ccc(OC)cc3)C2=O)cc1 | -34.8 | –
Cn1c(=O)n(C)c2cc(C(=O)Nc3ccc4c(c3)OCO4)ccc21 | 107 | –
COc1ccc(Nc2nc(N)nc(CN3CCN(c4ccccn4)CC3)n2)cc1 | -45.2 | –
Cc1nn2cc(-c3ncc(C(F)(F)F)cc3Cl)cnc2c1Br | – | 8.91 µM (active)
c1nc(NCc2ccc3c(c2)OCO3)c2cc(-c3ccc4c(c3)OCCO4)ccc2n1 | -30.8 | –
CCn1c(=S)sc2c(=O)n(CC(=O)Nc3cccc(Cl)c3)c(C)nc21 | -30.1 | –
Cc1ccc(OC(=O)Cn2c(C(F)(F)F)nc3ccccc32)cc1 | -35.8 | –
O=C(Nc1ccc(N2CCOCC2)cc1)c1cnccn1 | – | 12.6 µM (active)
CCN(CCCNC(=O)CC(C(=O)N1CCc2ccccc21)n1ccnc1)c1cccc(C)c1 (centres undefined) | -34.7 | –
CCOC1=C2CN(S(=O)(=O)c3ccc(C)cc3)[C@H](c3ccccc3)C[C@@H]2N(S(=O)(=O)c2ccc(C)cc2)[C@H](c2ccccc2)C1 | -33 | –
CC(C)Oc1ccc(C(=O)NCC(=O)N2CCN(S(=O)(=O)/C=C/c3ccccc3)CC2)cc1 | -35.9 | –
COc1ccc2c(c1OC)C(=O)N1c3ccccc3C(=O)N(c3ccccc3F)C21 (centres undefined) | -36.1 | –
COc1cc(NC(=O)N2CCC3(CC2)Nc2ccccc2-n2cccc23)cc(OC)c1OC | -30.8 | –
COCc1ccc(C(=O)Nc2cccc(S(=O)(=O)N(C)c3ccccc3)c2)cc1 | – | 15.8 µM (active)

Compound | activity, negative = inhibition [%] | Potency
CC(C)Oc1ccc(C(=O)Nc2nc3c(s2)CC(C(C)(C)C)CC3)cc1 (centres undefined) | -30.1 | –
COc1cccc(/C=N/Nc2ncnc(N)c2[N+](=O)[O-])c1OC | – | 7.94 µM (active)
CC(=O)N1CC=C2C(C#N)=C(N)C(C#N)(C#N)C(CCc3ccccc3)C2C1 (centres undefined) | -30 | –
Cc1nn(Cc2ccc(Cl)cc2)c(=O)n1N(C)c1ncc(C(F)(F)F)cc1Cl | -32.6 | –
CN1C(=O)N(CC(=O)Nc2cccc(S(=O)(=O)N(C)c3ccccc3)c2)C(=O)C12CCCCC2 | -33.6 | –
Cc1cccc(-n2c(O)c(C=Nc3ccccc3)c3ccccc3c2=O)n1 | -31.3 | –
COc1ccc(C(C)(O)c2nc(-c3ccc(S(C)(=O)=O)cc3)cs2)cc1 (centres undefined) | -32.7 | –
O=C1CCCN2N=C(SCC(=O)Nc3ccc(OC(F)(F)F)cc3)SC2=N1 | – | inactive
Cc1ccc2nc(-c3ccc(NC(=O)CCN4C(=O)c5ccccc5C4=O)cc3)sc2c1 | – | 7.08 µM (active)
COc1cccc(Oc2cnc(N)nc2-c2ccc(OC)cc2O)c1 | -31.8 | –
Cc1ccsc1C(=O)Nc1ccc2c(c1)OCCO2 | – | 22.4 µM (active)
CCCCCn1nc(C(=O)OCC(=O)c2c(N)n(C)c(=O)n(C)c2=O)c2ccccc2c1=O | -32.9 | –
COc1cccc2[nH]c3c(N4CCc5ccccc5C4)ncnc3c12 | -33.4 | –
O=C(Nc1nc(-c2ccc(S(=O)(=O)N3CCCC3)cc2)cs1)C1COc2ccccc2O1 (centres undefined) | -34.4 | –
N#CC1=C(N)C(C#N)(C#N)[C@H](c2ccoc2)[C@H]2CN(Cc3ccccc3)CC=C12 | -32.2 | –
CS(=O)(=O)c1ccc(C(=O)Nc2ccc(-c3nc4ccccc4[nH]3)cc2)cc1 | -32.1 | –
COc1ccc(-c2ccc(C(=O)N3CCN(C)CC3)c3occc23)c(C)c1 | -36.9 | –
CC1C/C(=N/Nc2ccc([N+](=O)[O-])cc2[N+](=O)[O-])CC(C)(C)C1 (centres undefined) | -33 | –
Cc1ccc(-c2nc3cc(NC(=O)C(C)C)ccc3o2)cc1C | – | 22.4 µM (active)
C(=N\Nc1ccc2ccccc2n1)/c1ccc2c(c1)OCCO2 | -52.8 | –
O=C(CSc1nnc2c(Cl)cc(Cl)cn12)N1CCOCC1 | -14.8 | –
O=C(c1ccco1)N1CCN(c2c([N+](=O)[O-])nn(-c3cccc(Cl)c3)[n+]2[O-])CC1 | -33.5 | –
C=CCn1c(=O)c(C(=O)Nc2ncccc2C)c(O)c2ccccc21 | -9.9 | –
CO/N=C\c1cc(C(=O)c2ccc(Cl)cc2Cl)cn1C | -30.8 | –
O=S(=O)(c1ccc(Cl)cc1)N1CCc2ccccc21 | -35.5 | –
Cc1cc(O)ccc1Nc1nc(-c2cccs2)cs1 | – | 20 µM (active)

Compound | activity, negative = inhibition [%] | Potency
Cc1cc(Br)cc(C)c1OCC(=O)NNC(=O)c1cccs1 | -38.5 | –
Cc1ccc(C(=O)Nc2cc(-c3nc4cc(Cl)ccc4o3)ccc2C)c(C)c1 | -31.2 | –
COc1cccc(N2C(=O)C3C(C2=O)C3(c2ccccc2)c2ccccc2)c1 (centres undefined) | – | 14.1 µM (active)
COc1cccc(/C=N/NC(=O)CSc2nnc(C)n2-c2ccccc2)c1OC | -35.1 | –
COc1cccc(-c2cn3nc4c(nc3n2)CCCC4)c1 | – | 10 µM (active)
CN(c1ccccc1)S(=O)(=O)c1ccc(C(=O)NCCc2ccc(F)cc2)cc1 | -32.5 | –
CCCC(=O)Nc1ccc2nc(C)n(Cc3ccccc3Cl)c(=O)c2c1 | -30.7 | –
CCc1nc(SCc2cccnc2)c2c(=O)n(C)c(=O)n(C)c2n1 | -35.2 | –
Cc1nc2ccccc2c2oc(C(=O)N3CC(C)CC(C)C3)cc12 (centres undefined) | -10.3 | –
CCOC(=O)c1cn[nH]c1NC(=S)Nc1ccc(OC)cc1 | – | 17.8 µM (active)
CCOC(=O)[C@H]1[C@H]2COc3ccccc3[C@@H]2N2C(=O)c3ccc(Cl)cc3NC(=O)[C@@]12C | -37.3 | –
CC(=O)c1cccc(NC(=O)CNC(=O)c2cc3ccccc3o2)c1 | -36.7 | –
O=C1C(C=Nc2ccccc2)=C(O)c2ccccc21 | – | 10 µM (active)
COCC(C)n1c(C)cc(C(=O)COC(=O)c2cc(=O)[nH]c3ccccc23)c1C (centres undefined) | -25.1 | –
Cc1ccc(Cl)c(OCCN2CCc3ccccc3C2)c1 | -34.8 | –
Cc1cc2nc(-c3ccc[nH]c3=O)[nH]c2cc1C | – | 12.6 µM (active)
COc1ccc2c(c1)C1(C)CC(C)(C)N2C(=O)N1c1ccccc1 (centres undefined) | -39.4 | –
CCN(CC)c1ccc2c(Cl)c(Br)c(=O)oc2c1 | – | 31.6 µM (active)
CCCn1c(NC(=O)CCNC(=O)c2ccccc2Cl)nc2ccccc21 | -36 | –
CC(=O)c1ccc(NC(=O)c2cc(S(=O)(=O)N3CCOCC3)ccc2C)cc1 | -36.2 | –
COc1cc(SC)ccc1C(=O)Nc1nc2ccccc2[nH]1 | -100 | –
CCc1nnc(NC(=O)CSc2nc(-c3ccccc3)cc(-c3ccc(F)cc3)c2C#N)s1 | 135 | –
COc1ccc(CN2C(=O)NC(=O)/C(=C/c3ccoc3)C2=O)cc1 | -38 | –
Nc1nc(COC(=O)CCC(=O)c2ccc(Cl)cc2)nc(Nc2ccccc2)n1 | -36.9 | –
COc1ccc(C(=O)Nc2onc3c2CCCC3)cc1 | – | 12.6 µM (active)
Cc1cc(OCCOc2cccc3cccnc23)cc(C)c1Cl | -34.1 | –

Compound | activity, negative = inhibition [%] | Potency
COC(=O)c1[nH]c2ccc(C)cc2c1NC(=O)CN1CCN(c2ccccc2)CC1 | -25.1 | –
CC(C)(C)OC(=O)N1CCC(c2c(C(=O)N3CCN(Cc4ccccc4)CC3)cnn2-c2ccc(Cl)cc2)CC1 | -34 | –
CN(C)N(Cc1ccccc1)C(=O)C(O)(c1ccccc1)c1ccccc1 | -30.8 | –
COc1ccc(C)cc1S(=O)(=O)Nc1ccccc1 | 103 | –
O=C(OC(C(=O)Nc1ccc(Cl)cc1C(F)(F)F)c1ccccc1)c1c(Cl)cccc1Cl (centres undefined) | -33.4 | –
Brc1ccc(OCc2ccccc2)c(CNCc2ccncc2)c1 | – | 20 µM (active)
O=C(c1ccco1)N1N=C(c2cccs2)CC1c1ccccc1O (centres undefined) | -38.8 | –
COc1ccc(CN(C(=O)c2oc3cc(C)ccc3c2C)C2CCS(=O)(=O)C2)cc1OC (centres undefined) | -30.8 | –
O=C(NCCN1CCC(n2c(=O)[nH]c3ccccc32)CC1)c1ccc(Cl)cc1 | -37.5 | –
CN(C)c1ccc(-c2nc3ccccc3c(=O)[nH]2)cc1 | – | 20 µM (active)
Cc1cc(C)n2c(Nc3c(C)cccc3C)c(-c3ccccn3)nc2n1 | -37.5 | –
CCOc1cccc2cc(C(=O)NC(C)c3ccccc3)c(=N)oc12 (centres undefined) | -32 | –
COc1ccccc1CC1(C)C(=O)Nc2ccc(OC(F)(F)F)cc21 (centres undefined) | -32.7 | –
Cc1ccc(CSCC(=O)N2CCN(Cc3ccc4c(c3)OCO4)CC2)cc1 | -35.9 | –
N#CC1=C(N)C(C#N)(C#N)C(c2cccnc2)C2CN(C(=O)OCc3ccccc3)CC=C12 (centres undefined) | – | 22.4 µM (active)
COc1cccc(/C=N/NC(N)=S)c1OCc1cccc(Cl)c1 | – | 22.4 µM (active)
CCOc1ccc(C=NNC(=O)c2cccc3ccccc23)cc1OCC | -38.1 | –
COc1ccc(C(=O)c2cn(Cc3ccccc3)c3ccccc3c2=O)cc1OC | -30.9 | –
CCOc1cc(CNCc2ccncc2)cc(Br)c1OCc1ccccc1F | -37 | –
Cc1nc2nc(-c3ccc(Cl)cc3)cn2nc1C | – | 10 µM (active)
COc1ccc(CN2CCN(Cc3ccc(C(F)(F)F)cc3)CC2)c(OC)c1 | -30.9 | –
C=CCn1c(SCC(=O)Nc2cccnc2Cl)nnc1-c1ccccc1F | -44.1 | –
Cc1cc(C)cc(NC(=O)c2ccc(N3C(=O)C4CCCCC4C3=O)cc2)c1 (centres undefined) | -35.2 | –
Cc1cccc(NC(=O)/C(C#N)=C\c2ccc(C(=O)O)cc2)c1 | -31 | –
Cc1ccc(NC(=O)c2cc(-c3cccs3)nc3ccccc23)c(C)c1 | -38.9 | –
CCOc1ccccc1/C=N/n1c(C)nc2ccccc2c1=O | -39.4 | –
